# Laboratory results from the supplement of paper PMC8728848.
# This is one part of a sample in which the strongest signals are shown more often than they occur.
# B1: BTL (Bryothamnion triquetrum) (protein)
# chain: ADPICGSSGYSCTTPAILTPKSPGSFPSGYSKVIVTGVGGSYSVYIHRPDGFKVYKASEGGCASFGSYSGGGNSEVGKYGSGGTVVAVACK
# Legend:
# Test in all cases: glycan array binding signal (z-score within array); higher = stronger binding
# Details in all cases: glycan notation: IUPAC condensed, linker removed
# [1] = molecular target: Fuc(a1-2)Gal(b1-3)GalNAc(b1-3)Gal(a1-4)Gal(b1-4)Glc
# Summary of the method: (§1)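 Glycan array data were curated from 3228 arrays in the Consortium for Functional Glycomics database and kept only where the protein sequence was available. Glycan names were converted to IUPAC-condensed notation, and columns mapping to the same glycan were averaged. The binding signal is a within-array Z-score, averaged across arrays of the same protein sequence at different concentrations or buffers and across linkers. Negative Z-scores can be read as non-binding.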
# [2] = molecular target: Fuc(a1-2)Gal(b1-3)GlcNAc(b1-2)Man(a1-3)[Fuc(a1-2)Gal(b1-3)GlcNAc(b1-2)Man(a1-6)]Man(b1-4)GlcNAc(b1-4)[Fuc(a1-6)]GlcNAc
# Summary of the method: as §1
# [3] = molecular target: Fuc(a1-2)Gal(b1-3)[Fuc(a1-4)]GlcNAc
# Summary of the method: as §1
# [4] = molecular target: Fuc(a1-2)Gal6S(b1-4)Glc
# Summary of the method: as §1
# [5] = molecular target: Fuc(a1-4)GlcNAc
# Summary of the method: as §1
# [6] = molecular target: Fuc(b1-3)GlcNAc
# Summary of the method: as §1
# [7] = molecular target: Gal(a1-3)Gal(b1-4)GlcNAc(b1-2)Man
# Summary of the method: as §1
# [8] = molecular target: Gal(a1-3)Gal(b1-4)GlcNAc(b1-3)GalNAc
# Summary of the method: as §1
# [9] = molecular target: Gal(a1-4)Gal(b1-4)GlcNAc(b1-3)Gal(b1-4)Glc
# Summary of the method: as §1
# [10] = molecular target: Gal(b1-3)GalNAc(b1-3)Gal
# Summary of the method: as §1
# [11] = molecular target: Gal(b1-3)GlcNAc(b1-2)Man(a1-3)[Gal(b1-3)GlcNAc(b1-2)Man(a1-6)]Man(b1-4)GlcNAc(b1-4)[Fuc(a1-6)]GlcNAc
# Summary of the method: as §1
# [12] = molecular target: Gal(b1-3)[Fuc(a1-4)]GlcNAc(b1-2)Man
# Summary of the method: as §1
# [13] = molecular target: Gal(b1-4)GlcNAc(b1-2)Man(a1-3)[Gal(b1-4)GlcNAc(b1-2)Man(a1-6)]Man(b1-4)GlcNAc(b1-4)[Fuc(a1-6)]GlcNAc
# Summary of the method: as §1
# [14] = molecular target: Gal(b1-4)GlcNAc(b1-2)Man(a1-3)[Gal(b1-4)GlcNAc(b1-2)Man(a1-6)][Gal(b1-4)GlcNAc(b1-4)]Man(b1-4)GlcNAc(b1-4)[Fuc(a1-6)]GlcNAc
# Summary of the method: as §1
# [15] = molecular target: Gal(b1-4)GlcNAc(b1-2)Man(a1-6)Man(b1-4)GlcNAc(b1-4)GlcNAc
# Summary of the method: as §1
# [16] = molecular target: Gal(b1-4)GlcNAc(b1-2)[Gal(b1-4)GlcNAc(b1-6)]Man(a1-6)[Gal(b1-4)GlcNAc(b1-2)Man(a1-3)]Man(b1-4)GlcNAc(b1-4)[Fuc(a1-6)]GlcNAc
# Summary of the method: as §1
# [17] = molecular target: Gal(b1-4)GlcNAc(b1-3)Gal(b1-3)GalNAc
# Summary of the method: as §1
# [18] = molecular target: Gal(b1-4)GlcNAc(b1-3)Gal(b1-4)GlcNAc
# Summary of the method: as §1
# [19] = molecular target: Gal(b1-4)GlcNAc(b1-3)Gal(b1-4)GlcNAc(b1-2)Man(a1-3)[Gal(b1-4)GlcNAc(b1-3)Gal(b1-4)GlcNAc(b1-2)Man(a1-6)]Man(b1-4)GlcNAc(b1-4)[Fuc(a1-6)]GlcNAc
# Summary of the method: as §1
# [20] = molecular target: Gal(b1-4)GlcNAc(b1-3)Gal(b1-4)GlcNAc(b1-3)Gal(b1-4)GlcNAc(b1-2)Man(a1-3)[Gal(b1-4)GlcNAc(b1-3)Gal(b1-4)GlcNAc(b1-3)Gal(b1-4)GlcNAc(b1-2)Man(a1-6)]Man(b1-4)GlcNAc(b1-4)[Fuc(a1-6)]GlcNAc
# Summary of the method: as §1
# [21] = molecular target: Gal(b1-4)GlcNAc(b1-3)Gal(b1-4)GlcNAc(b1-3)Gal(b1-4)GlcNAc(b1-3)Gal(b1-4)GlcNAc(b1-2)Man(a1-3)[Gal(b1-4)GlcNAc(b1-3)Gal(b1-4)GlcNAc(b1-3)Gal(b1-4)GlcNAc(b1-3)Gal(b1-4)GlcNAc(b1-2)Man(a1-6)]Man(b1-4)GlcNAc(b1-4)[Fuc(a1-6)]GlcNAc
# Summary of the method: as §1
# [22] = molecular target: Gal(b1-4)GlcNAc(b1-3)Gal(b1-4)GlcNAc(b1-3)Gal(b1-4)GlcNAc(b1-3)Gal(b1-4)GlcNAc(b1-3)Gal(b1-4)GlcNAc(b1-2)Man(a1-3)[Gal(b1-4)GlcNAc(b1-3)Gal(b1-4)GlcNAc(b1-3)Gal(b1-4)GlcNAc(b1-3)Gal(b1-4)GlcNAc(b1-3)Gal(b1-4)GlcNAc(b1-2)Man(a1-6)]Man(b1-4)GlcNAc(b1-4)[Fuc(a1-6)]GlcNAc
# Summary of the method: as §1
# [23] = molecular target: Gal(b1-4)GlcNAc(b1-3)Gal(b1-4)GlcNAc(b1-6)[Gal(b1-3)]GalNAc
# Summary of the method: as §1
# [24] = molecular target: Gal6S(b1-3)GlcNAc6S
# Summary of the method: as §1
# [25] = molecular target: Gal6S(b1-4)Glc6S
# Summary of the method: as §1
# [26] = molecular target: GalNAc4S6S(b1-4)GlcNAc
# Summary of the method: as §1
# [27] = molecular target: GlcNAc(a1-3)Gal(b1-4)GlcNAc
# Summary of the method: as §1
# [28] = molecular target: GlcNAc(b1-2)[GlcNAc(b1-6)]Man(a1-6)[GlcNAc(b1-2)Man(a1-3)]Man(b1-4)GlcNAc(b1-4)[Fuc(a1-6)]GlcNAc
# Summary of the method: as §1
# [29] = molecular target: GlcNAc(b1-3)Gal(b1-4)GlcNAc(b1-2)Man(a1-3)[GlcNAc(b1-3)Gal(b1-4)GlcNAc(b1-2)Man(a1-6)]Man(b1-4)GlcNAc(b1-4)GlcNAc
# Summary of the method: as §1
# [30] = molecular target: GlcNAc(b1-3)Gal(b1-4)GlcNAc(b1-3)Gal(b1-4)GlcNAc(b1-2)Man(a1-3)[GlcNAc(b1-3)Gal(b1-4)GlcNAc(b1-3)Gal(b1-4)GlcNAc(b1-2)Man(a1-6)]Man(b1-4)GlcNAc(b1-4)[Fuc(a1-6)]GlcNAc
# Summary of the method: as §1
# [31] = molecular target: Kdn(a2-3)Gal(b1-3)GalNAc
# Summary of the method: as §1
# [32] = molecular target: Man(a1-3)[Man(a1-6)]Man(b1-4)GlcNAc(b1-4)[Fuc(a1-6)]GlcNAc
# Summary of the method: as §1
# [33] = molecular target: Neu5Ac(a2-3)Gal(b1-3)GlcNAc(b1-2)[Neu5Ac(a2-3)Gal(b1-3)GlcNAc(b1-4)]Man(a1-6)[Neu5Ac(a2-3)Gal(b1-3)GlcNAc(b1-2)Man(a1-3)]Man(b1-4)GlcNAc(b1-4)GlcNAc
# Summary of the method: as §1
# [34] = molecular target: Neu5Ac(a2-3)Gal(b1-3)GlcNAc6S
# Summary of the method: as §1
# [35] = molecular target: Neu5Ac(a2-3)Gal(b1-4)GlcNAc(b1-2)Man(a1-3)[Neu5Ac(a2-3)Gal(b1-4)GlcNAc(b1-2)Man(a1-6)]Man(b1-4)GlcNAc(b1-4)[Fuc(a1-6)]GlcNAc
# Summary of the method: as §1
# [36] = molecular target: Neu5Ac(a2-6)Gal(b1-4)GlcNAc(b1-2)Man(a1-3)[Neu5Ac(a2-3)Gal(b1-4)GlcNAc(b1-2)Man(a1-6)]Man(b1-4)GlcNAc(b1-4)GlcNAc
# Summary of the method: as §1
# [37] = molecular target: Neu5Ac(a2-6)Gal(b1-4)GlcNAc(b1-2)Man(a1-3)[Neu5Ac(a2-6)Gal(b1-4)GlcNAc(b1-2)Man(a1-6)]Man(b1-4)GlcNAc(b1-4)[Fuc(a1-6)]GlcNAc
# Summary of the method: as §1
# [38] = molecular target: Neu5Ac(a2-6)Gal(b1-4)GlcNAc(b1-6)[Gal(b1-3)GlcNAc(b1-3)]Gal(b1-4)Glc
# Summary of the method: as §1
# [39] = molecular target: Neu5Ac(a2-8)Neu5Ac(a2-8)Neu5Ac(a2-3)[GalNAc(b1-4)]Gal(b1-4)Glc
# Summary of the method: as §1
# [40] = molecular target: Neu5Ac(b2-6)GalNAc
# Summary of the method: as §1
binder,measurement,setting,value
B1,glycan array binding signal (z-score),[1],-0.262
same,glycan array binding signal (z-score),[2],2.75
same,glycan array binding signal (z-score),[3],-0.245
same,glycan array binding signal (z-score),[4],-0.244
same,glycan array binding signal (z-score),[5],-0.199
same,glycan array binding signal (z-score),[6],-0.257
same,glycan array binding signal (z-score),[7],-0.311
same,glycan array binding signal (z-score),[8],-0.244
same,glycan array binding signal (z-score),[9],-0.208
same,glycan array binding signal (z-score),[10],-0.22
same,glycan array binding signal (z-score),[11],4.76
same,glycan array binding signal (z-score),[12],-0.111
same,glycan array binding signal (z-score),[13],4.92
same,glycan array binding signal (z-score),[14],0.352
same,glycan array binding signal (z-score),[15],-0.192
same,glycan array binding signal (z-score),[16],6.49
same,glycan array binding signal (z-score),[17],-0.107
same,glycan array binding signal (z-score),[18],-0.27
same,glycan array binding signal (z-score),[19],6.38
same,glycan array binding signal (z-score),[20],5.89
same,glycan array binding signal (z-score),[21],4.48
same,glycan array binding signal (z-score),[22],4.45
same,glycan array binding signal (z-score),[23],-0.128
same,glycan array binding signal (z-score),[24],-0.24
same,glycan array binding signal (z-score),[25],-0.18
same,glycan array binding signal (z-score),[26],-0.129
same,glycan array binding signal (z-score),[27],-0.194
same,glycan array binding signal (z-score),[28],4.85
same,glycan array binding signal (z-score),[29],-0.193
same,glycan array binding signal (z-score),[30],4.09
same,glycan array binding signal (z-score),[31],-0.259
same,glycan array binding signal (z-score),[32],4.2
same,glycan array binding signal (z-score),[33],-0.099
same,glycan array binding signal (z-score),[34],-0.24
same,glycan array binding signal (z-score),[35],5.15
same,glycan array binding signal (z-score),[36],-0.249
same,glycan array binding signal (z-score),[37],8.12
same,glycan array binding signal (z-score),[38],-0.204
same,glycan array binding signal (z-score),[39],-0.289
same,glycan array binding signal (z-score),[40],-0.274
